The inhibition is the change of the read-out against control, counted positive when it falls.

Results on four molecules are retold here after ChEMBL document CHEMBL1961873, “Compounds: GSK PKIS; Assays: Nanosyn kinase panel” (2012).

The target of test [1] is T1, Mitogen-activated protein kinase 12 (Homo sapiens) (UniProt P53778).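 Further: values are averaged p38gamma kinase inhibition readings, compounds tested at 1 µM.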
T1 sequence (whole entry): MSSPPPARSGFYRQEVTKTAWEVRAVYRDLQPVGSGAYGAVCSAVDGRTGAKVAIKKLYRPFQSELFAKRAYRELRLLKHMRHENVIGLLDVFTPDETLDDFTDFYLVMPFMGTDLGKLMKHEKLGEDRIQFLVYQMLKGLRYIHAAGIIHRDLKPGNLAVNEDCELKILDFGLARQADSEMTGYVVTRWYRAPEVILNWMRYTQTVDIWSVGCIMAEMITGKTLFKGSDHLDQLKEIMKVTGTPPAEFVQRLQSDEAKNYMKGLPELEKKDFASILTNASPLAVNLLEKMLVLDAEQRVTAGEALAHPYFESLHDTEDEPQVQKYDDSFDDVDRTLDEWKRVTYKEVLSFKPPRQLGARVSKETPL
As to conditions: at 1 µM.

For test [2], the target named is SRSF protein kinase 1 (Homo sapiens) (UniProt Q96SB4). The note with it: at 0.1 µM.
Test [3] has the same target. As to conditions: at 1 µM.
Test [4] concerns the target Phosphatidylinositol 4,5-bisphosphate 3-kinase catalytic subunit alpha isoform (Homo sapiens) (UniProt P42336). As to conditions: at 0.1 µM.
For test [5] the target is unchanged. As to conditions: at 1 µM.
Test [6] concerns the target T2, Phosphatidylinositol 4,5-bisphosphate 3-kinase catalytic subunit delta isoform (Homo sapiens) (UniProt O00329).
T2 sequence (whole entry): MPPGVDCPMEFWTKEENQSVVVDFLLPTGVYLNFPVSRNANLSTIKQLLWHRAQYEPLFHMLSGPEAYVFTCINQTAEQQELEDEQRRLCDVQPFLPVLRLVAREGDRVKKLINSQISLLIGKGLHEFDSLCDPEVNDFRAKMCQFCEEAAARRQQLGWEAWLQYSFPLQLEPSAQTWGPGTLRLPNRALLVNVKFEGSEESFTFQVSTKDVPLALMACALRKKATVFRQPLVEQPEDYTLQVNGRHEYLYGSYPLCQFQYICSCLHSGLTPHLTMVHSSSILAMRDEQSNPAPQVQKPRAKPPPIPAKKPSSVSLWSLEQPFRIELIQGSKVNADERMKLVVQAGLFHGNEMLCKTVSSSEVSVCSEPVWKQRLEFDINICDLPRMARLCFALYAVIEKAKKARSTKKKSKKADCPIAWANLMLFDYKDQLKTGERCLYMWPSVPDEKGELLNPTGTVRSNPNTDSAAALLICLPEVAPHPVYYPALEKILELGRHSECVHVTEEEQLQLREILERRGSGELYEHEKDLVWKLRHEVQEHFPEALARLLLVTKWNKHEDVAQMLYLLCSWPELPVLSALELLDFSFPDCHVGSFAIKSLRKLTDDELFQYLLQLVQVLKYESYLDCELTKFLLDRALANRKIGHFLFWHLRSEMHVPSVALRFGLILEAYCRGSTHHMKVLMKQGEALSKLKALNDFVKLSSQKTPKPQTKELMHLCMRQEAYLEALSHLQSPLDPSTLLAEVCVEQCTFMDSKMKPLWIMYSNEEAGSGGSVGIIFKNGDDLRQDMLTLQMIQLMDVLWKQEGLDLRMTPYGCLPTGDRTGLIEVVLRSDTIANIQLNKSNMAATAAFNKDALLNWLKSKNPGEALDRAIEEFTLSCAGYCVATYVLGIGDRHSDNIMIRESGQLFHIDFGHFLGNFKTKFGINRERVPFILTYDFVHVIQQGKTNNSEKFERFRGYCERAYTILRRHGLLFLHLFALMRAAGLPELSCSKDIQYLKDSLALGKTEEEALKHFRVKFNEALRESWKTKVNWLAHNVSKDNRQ
As to conditions: at 0.1 µM.

In test [7] the target is T2, Phosphatidylinositol 4,5-bisphosphate 3-kinase catalytic subunit delta isoform (Homo sapiens). The note with it: at 1 µM.
Test [8] deals with Phosphatidylinositol 4-kinase beta (Homo sapiens) (UniProt Q9UBF8). As to conditions: at 0.1 µM.
For test [9] the target is unchanged. The note with it: at 1 µM.
The target of test [10] is Sphingosine kinase 1 (Homo sapiens) (UniProt Q9NYA1). The note with it: at 0.1 µM.
Test [11] has the same target. The note with it: at 1 µM.
Test [12] deals with T3, Sphingosine kinase 2 (Homo sapiens) (UniProt Q9NRA0).
T3 sequence (whole entry): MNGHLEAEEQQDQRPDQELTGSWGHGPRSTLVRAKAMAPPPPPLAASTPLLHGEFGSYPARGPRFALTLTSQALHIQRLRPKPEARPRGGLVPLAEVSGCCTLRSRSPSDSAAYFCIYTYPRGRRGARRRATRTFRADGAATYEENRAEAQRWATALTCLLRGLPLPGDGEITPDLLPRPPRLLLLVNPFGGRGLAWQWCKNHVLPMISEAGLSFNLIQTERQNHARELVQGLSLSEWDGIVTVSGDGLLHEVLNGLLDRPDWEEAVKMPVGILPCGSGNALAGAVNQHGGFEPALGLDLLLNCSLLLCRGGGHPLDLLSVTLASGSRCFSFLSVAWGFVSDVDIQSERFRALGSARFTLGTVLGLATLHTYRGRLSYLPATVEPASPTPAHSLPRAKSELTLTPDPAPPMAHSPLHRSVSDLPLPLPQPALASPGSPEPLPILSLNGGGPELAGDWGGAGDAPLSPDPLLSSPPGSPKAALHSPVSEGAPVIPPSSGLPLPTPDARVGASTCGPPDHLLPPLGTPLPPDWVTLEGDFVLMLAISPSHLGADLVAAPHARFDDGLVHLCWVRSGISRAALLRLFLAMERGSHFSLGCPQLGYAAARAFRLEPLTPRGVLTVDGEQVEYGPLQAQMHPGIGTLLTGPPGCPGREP
As to conditions: at 0.1 µM.

Test [13] has as its target T3, Sphingosine kinase 2 (Homo sapiens). The note with it: at 1 µM.
In test [14] the target is Casein kinase II subunit alpha (Homo sapiens) (UniProt P68400). The note with it: at 0.1 µM.
The target is the same in test [15]. As to conditions: at 1 µM.
The target of test [16] is T4, Inhibitor of nuclear factor kappa-B kinase subunit alpha (Homo sapiens) (UniProt O15111).
T4 sequence (whole entry): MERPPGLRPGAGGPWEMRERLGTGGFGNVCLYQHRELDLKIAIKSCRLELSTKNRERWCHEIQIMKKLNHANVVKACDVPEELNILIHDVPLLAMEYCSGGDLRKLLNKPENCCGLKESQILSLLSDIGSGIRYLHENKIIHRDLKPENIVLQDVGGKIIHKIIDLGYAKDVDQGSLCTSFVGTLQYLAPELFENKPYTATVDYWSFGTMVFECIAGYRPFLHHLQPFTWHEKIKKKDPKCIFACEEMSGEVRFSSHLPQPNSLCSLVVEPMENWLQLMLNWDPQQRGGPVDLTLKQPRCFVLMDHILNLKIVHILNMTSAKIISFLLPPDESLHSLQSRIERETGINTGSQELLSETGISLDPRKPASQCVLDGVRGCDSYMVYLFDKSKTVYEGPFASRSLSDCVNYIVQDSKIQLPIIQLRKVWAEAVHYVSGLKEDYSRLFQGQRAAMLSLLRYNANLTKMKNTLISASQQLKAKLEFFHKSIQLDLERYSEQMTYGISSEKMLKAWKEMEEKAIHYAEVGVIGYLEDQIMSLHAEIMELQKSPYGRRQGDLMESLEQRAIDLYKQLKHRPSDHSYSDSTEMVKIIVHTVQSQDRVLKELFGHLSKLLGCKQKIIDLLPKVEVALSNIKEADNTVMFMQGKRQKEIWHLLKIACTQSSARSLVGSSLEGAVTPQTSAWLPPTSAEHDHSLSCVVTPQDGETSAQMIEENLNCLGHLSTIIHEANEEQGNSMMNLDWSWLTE
The note with it: at 0.1 µM.

The target in test [17] is T4, Inhibitor of nuclear factor kappa-B kinase subunit alpha (Homo sapiens). The note with it: at 1 µM.
Test [18] has as its target T5, Inhibitor of nuclear factor kappa-B kinase subunit beta (Homo sapiens) (UniProt O14920).
T5 sequence (whole entry): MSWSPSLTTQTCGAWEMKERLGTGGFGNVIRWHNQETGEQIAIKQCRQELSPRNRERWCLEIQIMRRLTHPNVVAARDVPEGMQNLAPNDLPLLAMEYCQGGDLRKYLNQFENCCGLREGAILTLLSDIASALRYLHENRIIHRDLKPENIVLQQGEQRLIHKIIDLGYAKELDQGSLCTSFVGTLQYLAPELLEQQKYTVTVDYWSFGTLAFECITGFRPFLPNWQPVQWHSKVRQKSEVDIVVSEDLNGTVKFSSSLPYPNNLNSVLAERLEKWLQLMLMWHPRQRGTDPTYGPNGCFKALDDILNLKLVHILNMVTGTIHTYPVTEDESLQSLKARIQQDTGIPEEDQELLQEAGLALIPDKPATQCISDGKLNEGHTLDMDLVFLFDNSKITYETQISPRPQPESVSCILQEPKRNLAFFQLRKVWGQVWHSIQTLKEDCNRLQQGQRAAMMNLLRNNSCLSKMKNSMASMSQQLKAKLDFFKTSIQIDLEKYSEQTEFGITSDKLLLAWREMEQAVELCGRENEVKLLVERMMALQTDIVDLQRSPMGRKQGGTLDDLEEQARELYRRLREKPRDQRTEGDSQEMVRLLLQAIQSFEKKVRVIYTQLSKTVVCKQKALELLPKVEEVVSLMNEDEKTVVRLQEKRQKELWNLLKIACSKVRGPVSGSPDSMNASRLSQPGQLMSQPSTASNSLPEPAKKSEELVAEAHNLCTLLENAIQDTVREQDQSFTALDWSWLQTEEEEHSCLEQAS
As to conditions: at 0.1 µM.

The target in test [19] is T5, Inhibitor of nuclear factor kappa-B kinase subunit beta (Homo sapiens). The note with it: at 1 µM.
Test [20] addresses T6, Inhibitor of nuclear factor kappa-B kinase subunit epsilon (Homo sapiens) (UniProt Q14164).
T6 sequence (whole entry): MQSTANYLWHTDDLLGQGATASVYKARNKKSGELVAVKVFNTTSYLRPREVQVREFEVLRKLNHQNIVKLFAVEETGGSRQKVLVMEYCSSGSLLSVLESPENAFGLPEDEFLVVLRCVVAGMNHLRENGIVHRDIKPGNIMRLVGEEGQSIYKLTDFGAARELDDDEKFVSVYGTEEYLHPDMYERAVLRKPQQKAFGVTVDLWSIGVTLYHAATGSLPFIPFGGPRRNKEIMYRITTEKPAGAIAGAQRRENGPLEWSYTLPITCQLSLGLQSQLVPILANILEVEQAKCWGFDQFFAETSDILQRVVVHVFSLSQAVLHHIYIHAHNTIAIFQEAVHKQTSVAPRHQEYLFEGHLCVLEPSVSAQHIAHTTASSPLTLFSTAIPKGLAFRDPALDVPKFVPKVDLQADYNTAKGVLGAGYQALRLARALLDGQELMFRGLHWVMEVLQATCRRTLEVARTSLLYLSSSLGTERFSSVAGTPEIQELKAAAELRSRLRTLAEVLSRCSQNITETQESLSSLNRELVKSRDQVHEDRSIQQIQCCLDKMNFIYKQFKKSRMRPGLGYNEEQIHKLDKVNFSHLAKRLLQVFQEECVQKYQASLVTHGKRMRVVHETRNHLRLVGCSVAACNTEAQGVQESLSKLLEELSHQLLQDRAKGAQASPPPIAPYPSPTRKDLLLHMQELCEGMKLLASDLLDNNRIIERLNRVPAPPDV
The note with it: at 0.1 µM.

Casein kinase II subunit alpha (Homo sapiens), sequence (P68400 whole entry, looked up): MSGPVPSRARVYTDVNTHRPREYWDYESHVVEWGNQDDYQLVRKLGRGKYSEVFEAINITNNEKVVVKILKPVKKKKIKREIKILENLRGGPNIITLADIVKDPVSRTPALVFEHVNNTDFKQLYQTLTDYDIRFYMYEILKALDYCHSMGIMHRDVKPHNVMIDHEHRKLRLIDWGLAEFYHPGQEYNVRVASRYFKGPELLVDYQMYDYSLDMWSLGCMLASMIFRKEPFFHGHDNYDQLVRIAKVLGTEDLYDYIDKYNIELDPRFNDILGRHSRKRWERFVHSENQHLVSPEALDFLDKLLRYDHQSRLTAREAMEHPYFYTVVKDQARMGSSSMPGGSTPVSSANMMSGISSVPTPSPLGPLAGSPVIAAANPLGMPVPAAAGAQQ
Phosphatidylinositol 4-kinase beta (Homo sapiens), sequence (Q9UBF8 2-816 limits assumed): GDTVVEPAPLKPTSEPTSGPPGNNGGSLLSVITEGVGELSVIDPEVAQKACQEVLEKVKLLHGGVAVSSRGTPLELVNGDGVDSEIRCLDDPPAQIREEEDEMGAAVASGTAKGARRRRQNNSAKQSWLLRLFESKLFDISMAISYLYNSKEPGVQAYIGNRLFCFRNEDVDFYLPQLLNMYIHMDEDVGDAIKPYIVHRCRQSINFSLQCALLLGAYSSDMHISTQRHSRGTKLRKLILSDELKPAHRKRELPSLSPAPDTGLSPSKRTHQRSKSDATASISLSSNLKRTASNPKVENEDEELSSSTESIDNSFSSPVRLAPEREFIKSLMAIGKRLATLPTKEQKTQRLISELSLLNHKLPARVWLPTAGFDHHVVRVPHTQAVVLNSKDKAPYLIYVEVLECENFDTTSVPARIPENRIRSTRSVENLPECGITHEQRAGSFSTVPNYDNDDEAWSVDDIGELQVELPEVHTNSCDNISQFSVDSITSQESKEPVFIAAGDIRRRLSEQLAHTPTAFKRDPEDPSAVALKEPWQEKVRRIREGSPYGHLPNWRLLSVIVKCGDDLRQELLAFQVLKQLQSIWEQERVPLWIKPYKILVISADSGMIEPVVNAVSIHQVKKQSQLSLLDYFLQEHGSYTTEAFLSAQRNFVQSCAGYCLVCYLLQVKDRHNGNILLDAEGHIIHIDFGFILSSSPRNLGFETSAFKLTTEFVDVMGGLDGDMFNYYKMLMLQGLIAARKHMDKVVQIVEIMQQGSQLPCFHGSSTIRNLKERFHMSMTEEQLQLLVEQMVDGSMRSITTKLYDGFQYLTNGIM
SRSF protein kinase 1 (Homo sapiens), sequence (Q96SB4 whole entry): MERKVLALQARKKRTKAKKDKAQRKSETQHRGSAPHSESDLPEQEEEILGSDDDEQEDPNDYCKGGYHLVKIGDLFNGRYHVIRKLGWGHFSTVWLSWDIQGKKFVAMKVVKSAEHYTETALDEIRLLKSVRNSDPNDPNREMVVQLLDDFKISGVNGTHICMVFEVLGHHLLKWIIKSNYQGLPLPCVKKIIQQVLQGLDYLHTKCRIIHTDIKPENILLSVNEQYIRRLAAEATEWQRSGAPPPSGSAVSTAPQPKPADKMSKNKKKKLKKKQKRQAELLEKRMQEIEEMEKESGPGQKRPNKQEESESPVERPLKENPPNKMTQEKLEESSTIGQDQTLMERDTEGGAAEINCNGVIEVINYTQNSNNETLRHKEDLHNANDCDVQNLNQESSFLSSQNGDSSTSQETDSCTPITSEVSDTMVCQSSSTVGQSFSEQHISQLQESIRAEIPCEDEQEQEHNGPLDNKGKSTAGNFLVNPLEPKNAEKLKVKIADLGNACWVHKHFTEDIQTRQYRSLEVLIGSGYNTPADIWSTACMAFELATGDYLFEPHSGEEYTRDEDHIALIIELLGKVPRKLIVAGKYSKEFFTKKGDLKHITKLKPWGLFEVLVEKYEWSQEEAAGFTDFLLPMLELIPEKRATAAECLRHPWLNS
Phosphatidylinositol 4,5-bisphosphate 3-kinase catalytic subunit alpha isoform (Homo sapiens), sequence (P42336 whole entry, canonical isoform): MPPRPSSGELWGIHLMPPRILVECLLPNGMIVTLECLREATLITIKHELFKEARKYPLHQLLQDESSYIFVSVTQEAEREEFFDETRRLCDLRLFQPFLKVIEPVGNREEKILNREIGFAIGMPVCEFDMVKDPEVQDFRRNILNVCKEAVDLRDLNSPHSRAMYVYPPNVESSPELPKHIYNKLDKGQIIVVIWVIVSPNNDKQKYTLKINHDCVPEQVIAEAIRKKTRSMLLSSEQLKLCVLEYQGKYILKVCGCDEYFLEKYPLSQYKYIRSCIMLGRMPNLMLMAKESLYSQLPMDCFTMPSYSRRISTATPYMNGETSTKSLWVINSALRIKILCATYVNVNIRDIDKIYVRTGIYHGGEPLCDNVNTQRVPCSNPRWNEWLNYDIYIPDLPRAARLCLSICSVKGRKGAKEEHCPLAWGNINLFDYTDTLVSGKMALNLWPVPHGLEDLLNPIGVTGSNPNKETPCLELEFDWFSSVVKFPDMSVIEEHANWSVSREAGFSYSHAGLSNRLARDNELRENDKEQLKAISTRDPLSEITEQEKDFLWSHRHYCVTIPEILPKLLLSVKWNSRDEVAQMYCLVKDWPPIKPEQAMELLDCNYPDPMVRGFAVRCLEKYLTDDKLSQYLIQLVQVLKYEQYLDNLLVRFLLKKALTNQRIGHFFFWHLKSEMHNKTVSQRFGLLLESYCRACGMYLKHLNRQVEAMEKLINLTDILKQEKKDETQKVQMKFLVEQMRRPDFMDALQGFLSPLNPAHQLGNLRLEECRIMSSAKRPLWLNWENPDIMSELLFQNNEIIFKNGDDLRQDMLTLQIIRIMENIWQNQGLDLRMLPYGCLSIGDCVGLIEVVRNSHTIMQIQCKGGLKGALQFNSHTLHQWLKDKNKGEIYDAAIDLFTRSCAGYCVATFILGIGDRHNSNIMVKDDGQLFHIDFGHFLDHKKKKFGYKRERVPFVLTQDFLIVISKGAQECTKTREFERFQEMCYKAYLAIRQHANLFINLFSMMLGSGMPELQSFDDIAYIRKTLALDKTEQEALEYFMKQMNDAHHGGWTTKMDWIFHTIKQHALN
Sphingosine kinase 1 (Homo sapiens), sequence (Q9NYA1 whole entry): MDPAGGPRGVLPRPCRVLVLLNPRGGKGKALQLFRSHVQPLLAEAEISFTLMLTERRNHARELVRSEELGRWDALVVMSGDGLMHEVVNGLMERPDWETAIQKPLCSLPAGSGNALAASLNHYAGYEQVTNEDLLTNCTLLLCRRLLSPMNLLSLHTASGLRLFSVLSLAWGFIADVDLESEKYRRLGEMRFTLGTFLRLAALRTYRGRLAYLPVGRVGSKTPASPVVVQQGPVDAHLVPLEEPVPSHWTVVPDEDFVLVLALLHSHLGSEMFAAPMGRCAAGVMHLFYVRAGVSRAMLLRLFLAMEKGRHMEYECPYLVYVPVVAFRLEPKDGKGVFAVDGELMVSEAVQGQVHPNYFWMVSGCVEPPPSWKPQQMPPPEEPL

Take `COC(=O)Nc1nc2ccc(Oc3ccc(NC(=O)Nc4cc(C(F)(F)F)ccc4F)cc3)cc2s1`: the inhibition in test [1] is 2.85%; in test [2], -1.59%; in test [3], -2.01%; in [4], -0.49%; in test [5], 2.51%; in test [6] it was 1.44%. Further, the inhibition was 6.58% in test [7]; -2.75% in [8]; -0.16% in [9]; -0.71% in test [10]; -3.33% in test [11]; 0.51% in [12]. Also, the inhibition in test [13] is -0.44%; in [14] it was -0.3%; in [15], 1.75%; in test [16] it was 4.91%; in test [17], -0.96%; in test [18], 3.58%. Moreover, the figures for the inhibition in test [19] and in [20] were -1.14% and -0.11%, respectively.

For the molecule `COc1ccccc1-c1cc(/C=C2\C(=O)Nc3ncc(Br)cc32)cc(Br)c1O`, the inhibition was 4.01% in test [1]; -2.27% in test [2]; -5.25% in test [3]; 8.24% in test [4]; 18.6% in test [5]; 7.45% in [6]. In addition, the inhibition in test [7] was 13.9%; in test [8], -5.01%; in [9], 7.13%; in test [10] it was 0.8%; in [11], -2.44%; in test [12] it was 2.31%. Moreover, the inhibition in test [13] was 0.1%; in test [14], 1.59%; in test [15], 3.83%; in test [16] it was 0.19%; in test [17], 0.71%; in [18], 5.58%. In addition, the inhibition in test [19] is -0.48%; in test [20], 10.9%.

Consider `O=C(O[C@H]1CN[C@H](C#Cc2cc3ncnc(Nc4ccc5c(ccn5Cc5cc(F)ccc5F)c4)c3s2)C1)N1CCOCC1`, for which the inhibition was 3.26% in test [1]; -2.77% in [2]; -4.63% in test [3]; 3.72% in [4]; 9.95% in test [5]; 2.02% in test [6]. Also, the inhibition in [7] is 7.62%; in test [8], -3.81%; in [9], -0.39%; in test [10], 3.05%; in [11], -2.46%; in test [12] it was 0%. The inhibition in [13] worked out at 1.37%; in test [14], 7.47%; in test [15] it was 0.25%; in test [16] it was 8.85%; in test [17], 10.1%; in test [18], 7.42%. The values for the inhibition in [19] and in test [20] were 9.24% and 6.23%, respectively.

As to `NS(=O)(=O)c1ccc(N/N=C2\C(=O)Nc3ccc(C(=O)NCc4ccncc4)cc32)cc1`, the inhibition was 2.56% in test [1]; -1.11% in [2]; 2.06% in [3]; 0.9% in test [4]; 0.8% in test [5]; 0.21% in test [6]. Moreover, the inhibition in [7] was 0.37%; in [8] it was -0.51%; in test [9], -0.17%; in test [10], -0.37%; in test [11], 0.35%; in test [12], 2.9%. Further, the inhibition was -0.04% in [13]; 4.7% in [14]; 13.1% in test [15]; 2.72% in test [16]; 0.67% in test [17]; 5.86% in test [18]. Moreover, the inhibition in test [19] was determined as 5.23%; in test [20], 14.4%.
